Measured values published in ChEMBL document CHEMBL3433997, “St. Jude Leishmania screening dataset” (2016).

How the values were obtained:
Type in all cases: functional
[1] = molecular target: Solute carrier family 2, facilitated glucose transporter member 1 (Homo sapiens) (UniProt P11166); experiment: ST_JUDE_LEISH: Cytotoxicity at 2uM final concentration against transgenic Leishmania Mexicana promastigotes LmGLUT1 that are glucose transport deficient and complemented with the human glucose transporter GLUT1. Activity is measured by DNA content using SYBR green in vitro
[2] = molecular target: Hexose transporter 1 (Plasmodium falciparum) (UniProt O97467); experiment: ST_JUDE_LEISH: Cytotoxicity at 2uM final concentration against transgenic Leishmania Mexicana promastigotes LmPfHT that are glucose transport deficient and complemented with the Plasmodium falciparum hexose transporter. Activity is measured by DNA content using SYBR green in vitro
[3] = molecular target: Glucose transporter (Leishmania mexicana) (UniProt O61059); experiment: ST_JUDE_LEISH: Cytotoxicity at 2uM final concentration against transgenic Leishmania Mexicana promastigotes LmGT2 that are glucose transport deficient and complemented with the L. Mexicana glucose transporter 2. Activity is measured by DNA content using SYBR green in vitro

Solute carrier family 2, facilitated glucose transporter member 1 (Homo sapiens), sequence (P11166 whole entry): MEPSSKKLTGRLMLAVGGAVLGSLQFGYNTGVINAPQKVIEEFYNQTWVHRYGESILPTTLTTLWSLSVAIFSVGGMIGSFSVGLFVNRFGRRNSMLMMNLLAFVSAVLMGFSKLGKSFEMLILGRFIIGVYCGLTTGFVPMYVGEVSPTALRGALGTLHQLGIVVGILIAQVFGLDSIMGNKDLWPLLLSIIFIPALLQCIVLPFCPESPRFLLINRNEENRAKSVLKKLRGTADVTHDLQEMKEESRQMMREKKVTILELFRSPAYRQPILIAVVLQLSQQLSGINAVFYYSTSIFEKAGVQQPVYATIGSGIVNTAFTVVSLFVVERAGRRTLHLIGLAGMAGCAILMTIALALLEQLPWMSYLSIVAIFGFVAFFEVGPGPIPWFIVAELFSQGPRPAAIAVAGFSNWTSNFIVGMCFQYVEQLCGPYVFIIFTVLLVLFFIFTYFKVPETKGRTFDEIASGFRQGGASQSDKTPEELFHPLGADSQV

COc1ccc(/C=C/C(=O)N2CCc3cc4nccc(N5CCN6CCC[C@H]6C5)c4cc32)cc1
inhibition [1]: 3.43%
inhibition [2]: 4.78%
inhibition [3]: 4.53%

Cc1[nH]c(C)c(-c2ccc(-c3ccc(Cl)cc3)nc2)c(=O)c1Br
inhibition [1]: -0.04%
inhibition [2]: -0.24%
inhibition [3]: -1.28%

c1ccc(Oc2ccc(Nc3ccnc(Nc4ccc5cn[nH]c5c4)n3)cc2)cc1
inhibition [1]: 3.91%
inhibition [2]: 3.81%
inhibition [3]: 1.54%

COc1ccccc1CNC(=O)c1ccc(N2CCN(c3ccncc3)CC2)cn1
inhibition [1]: 7.32%
inhibition [2]: 2.84%
inhibition [3]: 1.11%

CC(=O)Nc1ccc(C(=O)NC2CCN(c3ccnc4cc(Cl)ccc34)C2)cc1 (configuration not stated)
inhibition [1]: 0.36%
inhibition [2]: 0.28%
inhibition [3]: 1.4%

O=S(=O)(Nc1ccc2nccc(N3CCNCC3)c2c1)c1ccc(-c2ccccc2)cc1
inhibition [1]: 0.86%
inhibition [2]: 1.12%
inhibition [3]: 0.59%

O=C(/C=C/c1ccc(Cl)c(Cl)c1)NC1CCN(Cc2ccc(O)cc2)CC1
inhibition [1]: 1.47%
inhibition [2]: 0.53%
inhibition [3]: -3.54%

c1ccc(CSC2=NNC(c3ccccn3)S2)cc1 (configuration not stated)
inhibition [1]: 0.82%
inhibition [2]: 3.23%
inhibition [3]: 2.48%

Cc1cccc(OCC(=O)Nc2cccc(NC(=O)COc3cccc(C)c3)n2)c1
inhibition [1]: 0.99%
inhibition [2]: 1.55%
inhibition [3]: 1.64%

Oc1ccccc1CN(CCCN(Cc1ccccn1)Cc1ccccc1O)Cc1ccccn1
inhibition [1]: 4.2%
inhibition [2]: 3.15%
inhibition [3]: 4.96%

CC(C)COc1ccc(Cl)cc1Cc1ccc(-c2nc3ccc(C(F)(F)F)cc3[nH]2)o1
inhibition [1]: 0.04%
inhibition [2]: 0.46%
inhibition [3]: 2.13%

CN(CCN1CCC(c2c[nH]c3ccccc23)CC1)C(=O)OCCCCCNC(=O)/C=C/c1ccc(Cl)c(Cl)c1
inhibition [1]: 9.15%
inhibition [2]: 10.3%
inhibition [3]: 8.82%

CCCN(Cc1nnc(-c2ccco2)o1)C(=O)C1CCCN(C(=O)c2ccc(Cl)cc2)C1 (configuration not stated)
inhibition [1]: 1.85%
inhibition [2]: 0.73%
inhibition [3]: -0.96%

OC(c1cccc(OCc2ccccc2)c1)C1CN(CCc2ccccc2)CCC1(O)c1ccccc1 (configuration not stated)
inhibition [1]: -1.45%
inhibition [2]: -0.62%
inhibition [3]: -0.2%

CC(=NNc1nc2ccccc2s1)c1ccccn1
inhibition [1]: 7.41%
inhibition [2]: 17.9%
inhibition [3]: 3.21%

CCCCc1cc(NCC)nc(Nc2cccc(OC)c2)n1
inhibition [1]: 38.6%
inhibition [2]: 27%
inhibition [3]: 19.1%

Cc1ccc(Cn2ncc(N3CCCNCC3)c(Cl)c2=O)cc1NC(=O)Nc1ccc(-c2ccccc2)cc1
inhibition [1]: 3.82%
inhibition [2]: 4.05%
inhibition [3]: 4.8%

CC[C@H](C)CNC(=O)c1cncc(-c2ccc(CNCCCc3ccccc3)cc2)c1
inhibition [1]: 1.47%
inhibition [2]: -1.11%
inhibition [3]: -2.21%

Nc1nc(N)c2cc(S(=O)(=O)c3ccc4ccccc4c3)ccc2n1
inhibition [1]: 10.7%
inhibition [2]: 18.4%
inhibition [3]: 8.89%

CC[C@@]1(O)C(=O)OCc2c1cc1n(c2=O)Cc2c-1nc1cc3c(cc1c2CN1CCN(C)CC1)OCCO3
inhibition [1]: 7.46%
inhibition [2]: 15%
inhibition [3]: 3.83%

CC(C)N1CCC(N(Cc2ccc(-c3ccc(C(F)(F)F)cc3)cc2)C(=O)Cn2c(CCc3cccc(F)c3F)cc(=O)c3ccccc32)CC1
inhibition [1]: 0.12%
inhibition [2]: 1.55%
inhibition [3]: 1.16%

CNCCNCc1cccc(-c2ccc(-c3nc4ccccc4[nH]3)cc2)c1
inhibition [1]: -1.56%
inhibition [2]: 0.67%
inhibition [3]: -0.51%

Cc1noc(C)c1-c1ccc2c(Nc3ccccc3C(C)(C)C)c(C(=O)NCc3ccc(C(F)(F)F)cc3)cnc2c1
inhibition [1]: 3.44%
inhibition [2]: 5.41%
inhibition [3]: 3.69%

COc1ccc2[nH]ccc(=NN=Cc3ccc(F)cc3)c2c1
inhibition [1]: 2.33%
inhibition [2]: -0.63%
inhibition [3]: -0.34%
